HT1080-NT tox: qHTS for induction of synthetic lethality in tumor cells producing 2HG: qHTS for the HT-1080-NT fibrosarcoma cell line; 1.6% of 360,000 active; Potency, µM (series often up to 46.1 µM), for inactives: at the top dose activity, negative = less viability, usual class: cytotoxic; HT-1080-NT fibrosarcoma viability, CellTiter-Glo ATP luminescence, 48 h;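 note: NT is the 2HG producing partner of a matched IDH1 knockdown line; potency is the fitted concentration of half-maximal effect; 0% = DMSO-treated cells and -100% = media-only wells without cells; nearly all actives have a fitted effect of over 55% in size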
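Toxicity toward the 2HG-producing NT line was scored as %Activity, normalised to DMSO and no-cell wells, from CellTiter-Glo luminescence after 48 hours' treatment.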
HT1080 IDH1KD tx: qHTS for induction of synthetic lethality in tumor cells producing 2HG: qHTS for the HT-1080-IDH1KD cell line. HT-1080 IDH1 knockdown viability, ATP luminescence, 48 h. Potency, µM (highest dose often 46.1 µM), without a hit: top-dose activity, negative = toxicity, hits mostly cytotoxic. 2% of 360,000 active;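 note: potency is the fitted concentration of half-maximal effect; 0% = DMSO wells and -100% = cell-free medium wells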
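In this qHTS, HT-1080 cells depleted of IDH1 are exposed for 48 h at 37 °C to compound titrations. Toxicity is scored from CellTiter-Glo luminescence, with DMSO as full viability and medium alone as none.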
TDP1 cell CPT: qHTS for Inhibitors of human tyrosyl-DNA phosphodiesterase 1 (TDP1): qHTS in cells in presence of CPT; chicken DT40 Tdp1-/-;hTDP1 cells + 20 nM CPT, ATP luminescence, 48 h; Potency, µM (highest dose often 46.2 µM), for the others: top-dose activity change, negative = growth inhibition, actives largely listed as inhibitors; 12% of 420,000 active; AID 686979, 2013; note: potency is the fitted concentration of half-maximal effect; nearly all actives have a fitted effect of over 55% in size
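Chicken DT40 Tdp1-/- cells complemented with human TDP1, 400 cells/well, exposed to compounds plus 20 nM camptothecin for at least 48 h at 37 C; viability read as ATP content by CellTiter-Glo luminescence.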
TDP1 cell noCPT: qHTS for Inhibitors of human tyrosyl-DNA phosphodiesterase 1 (TDP1): qHTS in cells in absence of CPT | DT40 Tdp1-/- hTDP1 cells, no CPT, ATP luminescence, 48 h | Potency, µM (top dose mostly 46.2 µM), inactives show top-dose activity change, negative = growth inhibition, actives largely listed as inhibitors | 15% of 420,000 active; note: potency is the fitted concentration of half-maximal effect; nearly all actives have a fitted effect of over 55% in size
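Chicken DT40 Tdp1-/- cells stably complemented with human TDP1 were seeded at 400 cells/well with DMSO in place of 20 nM camptothecin. After compound pinning, cells grew at least 48 hr at 37 °C; viability read by CellTiter-Glo luminescence.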
IL1B secr inh: qHTS for Inhibitors of Inflammasome Signaling: IL-1-beta AlphaLISA Primary Screen. THP-1 LPS/ATP IL-1B secretion, AlphaLISA, 16 h; hits give low values. activity change, % at 57.5 µM. 4.7% of 360,000 active. AID 743279, 2014; in the data active = activity change below about -50%; inconclusive = mostly about -30% to -49%
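THP-1 cells pretreated 1 hr with compounds (up to 57.5 uM final), then stimulated with LPS (250 ng/mL final) plus ATP (1.25 mM final); secreted IL-1B measured by AlphaLISA after 16 hr, decreased signal indicating inhibition.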
* = called active by the depositor; i = inactive; ? = inconclusive; . = no result shown; [ ] = dose if it differs, or a comment. The list is not random: actives were taken first. Their share in the collection is about 19%. Unless noted, calls come from the whole dose curve; as a rule, active = well fitted curve in the direction sought with a large enough effect; inconclusive = small, poorly fitted or top-dose-only effect, or another doubt; inactive = no such curve, though single readings can be large; an effect the other way counts as inactive or inconclusive. Unless noted, % is set by controls: 0 for no effect and ±100 for the full control effect.

SMILES | HT1080-NT tox | HT1080 IDH1KD tx | TDP1 cell CPT | TDP1 cell noCPT | IL1B secr inh
CC(=O)C1=C(C)OC2(O)c3ccccc3C(=O)C12O (configuration not stated) | -11.8% | 0.9% | ? | 18.4µM* | 12.4
CCOC(=O)C1=CN(Cc2cccc(-c3ccc(Cl)nc3)c2)S(=O)(=O)N(C)C1C (configuration not stated) | -4.0% | -5.3% | 23.1µM* | 20.6µM* | ?
CC(=O)CCn1cc([N+](=O)[O-])nc1C | 9.8% | 9.6% | -4.5% | 9.8% | 18.2
COc1ccc2c(c1)C(=O)N(c1ccccc1C)C(=O)C2(C)C | 2.9% | 4.3% | -16.5% | -25.9% | 7.4
CC1=CC2=NC(=O)/C(=C\c3cn(C)c4ccccc34)C(=N)N2O1 | -15.4% | 1.2% | -25.9% | 1.9% | -5.5
COc1ccccc1CNC(=O)CN1C(=O)NC(Cc2ccccc2)(c2ccccc2)C1=O (configuration not stated) | -0.4% | -7.3% | -11.9% | -26.2% | ?
Cc1c(Cl)ccc2sc(N3CCN(C(=O)C(C)C)CC3)nc12 | . | . | 11.6µM* | 6.51µM* | .
CCN(Cc1ccccc1)C(=O)CCc1nc(-c2ccc(C)cc2)no1 | -5.7% | -2.3%[9.24 µM] | 29.1µM* | 23.1µM* | -0.1
COc1ccc(CCNC(=O)c2ccc3c(c2)N(Cc2cc(C)ccc2C)C(=O)c2ccccc2S3=O)cc1OC (configuration not stated) | . | . | 9.2µM* | 5.8µM* | .
COc1ccc(NC(=O)Nc2cccc3c2O[C@H](CN(C)S(=O)(=O)c2ccc(OC)cc2)[C@@H](C)CN([C@H](C)CO)C3=O)cc1 | -0.9% | -1.1% | ? | ? | -28.0
CCOC(=O)C1=CN(Cc2ccco2)S(=O)(=O)N(CC)C1c1cccc(OC)c1 (configuration not stated) | -4.0% | -2.6% | -21.7% | -23.9% | -14.3
COc1ccc(OC)c2[nH]c(=O)c(CCNS(=O)(=O)c3ccc(Cl)cc3)cc12 | 12.1% | 15.5% | -1.0% | -23.4% | -17.6
CN(C)Cc1cc(O)c(CN(C)C)cc1O | 7.4% | 3.4% | 2.59µM* | 3.66µM* | 6.6
COc1ccc(-c2cc(C(=O)Oc3ccc(C#N)cc3)no2)cc1 | . | . | 4.2% | -20.0% | .
CN(C)c1ccc(CCc2ccc(N)cc2)cc1 | 4.3% | -1.9% | 11.0% | -21.9% | -4.8
Cc1cc(OCC(O)CN(CCO)CCO)ccc1Cl (configuration not stated) | -0.9% | 10.2% | -3.0% | -8.8% | -8.5
COC(=O)[C@@H]1CCCN1C(=O)c1c(OC)cc(=O)n2c1CCN(Cc1ccc(C)o1)CC2 | . | . | 4.5% | -13.5% | .
CC(=NNc1nc2ccccc2o1)c1cc2ccccc2cn1 | ? | ? | 0.13µM* | 0.13µM* | -102.3*
COc1cc(OC)cc(C(=O)N2CCCc3ccccc32)c1 | ? | -1.8%[9.24 µM] | 16.4µM* | ? | -23.6
CCCNC(=O)C1(C)CCCN(C(=O)COc2ccc(Cl)cc2Cl)C1 (configuration not stated) | -1.5% | 0.3% | -17.2% | -25.6% | 0.0
COC(=O)c1ccc(CSc2nnc(-c3c[nH]c4ccccc34)n2-c2ccccc2)cc1 | -2.5% | -22.2% | 20.6µM* | 16.4µM* | ?
C[C@H](CO)N1C[C@H](C)[C@@H](CN(C)Cc2ccc3c(c2)OCO3)Oc2c(NC(=O)Cc3ccccc3)cccc2C1=O | ? | ? | 23.1µM* | 20.6µM* | -18.3
Cc1ccccc1C(=O)N1CCN(c2ccc(NC(=O)c3ccc([N+](=O)[O-])o3)cc2)CC1 | 1.3µM* | 2.59µM* | 5.17µM* | 2.31µM* | -94.6*
CCN(CC)c1ccc(S(=O)(=O)N2CCOCC2)cc1NC(=O)CN1CCc2ccccc2C1 | -11.2% | ? | 4.61µM* | 7.31µM* | -110.5*
Cc1ccccc1NC(=O)CSc1nnc(C)c2ccccc12 | 2.6% | -0.3% | -3.8% | 7.6% | -68.7*
CCCCN(CC)C(=O)c1cc2c(=O)[nH]c3ccc(C)cc3c2s1 | 16.5% | 16.1% | ? | ? | 0.0
CC(C)Oc1ccc(CNC(=O)C2CCN(C(=O)N3CCOc4ccccc43)CC2)cc1 | 4.5% | 0.1% | ? | ? | 17.3

Compound activity: PubChem, National Center for Advancing Translational Sciences (NCATS)
